Source: PubChem BioAssay (NCATS)
Results filed as inconclusive are left out. Calls of active or inactive are those of the source. Unless noted, the call rests on the fitted dose curve; in most records, active means well fitted curve in the direction sought with a large enough effect; inconclusive means small, poorly fitted or top-dose-only effect, or another doubt; inactive means no such curve, though single readings can be large; an effect the other way counts as inactive or inconclusive.

Tests used:
[1] = Quantitative High-Throughput drug screen in 47 multiple myeloma cell lines against the NCATS MIPE library collection: OPM2_DSMZ cell viability assay (AID 1919872); further: nearly all actives have a fitted effect of over 30% in size
Method in brief: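 Myeloma cells (500 per well) were exposed to MIPE 4.0 compounds by pin transfer and incubated 48 hours at 37C, 5% CO2. Viability was read as ATP by CellTiter-Glo luminescence, normalised to DMSO (100%) and media-only (0%) wells.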

[2] = Quantitative High-Throughput drug screen in 47 multiple myeloma cell lines against the NCATS MIPE library collection: KMS11_JCRBsus cell viability assay (AID 1919873); further: nearly all actives have a fitted effect of over 50% in size; further: potency means the concentration at half of the fitted maximal effect
Method in brief: (§1)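 Viability after 48 h drug exposure was measured as ATP-dependent luminescence. Cells, 500 per well, sat at 37 °C under 5% CO2; DMSO wells set 100%, media-only wells 0%.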

[3] = Quantitative High-Throughput drug screen in 47 multiple myeloma cell lines against the NCATS MIPE library collection: KMS28BM_JCRB cell viability assay (AID 1919874); further: nearly all actives have a fitted effect of over 35% in size; further: potency means the concentration at half of the fitted maximal effect
Method in brief: as §1

[4] = qHTS for identification of novel therapeutic agents for treatment of microphthalmiaassociated transcription factor (MiT) renal cell carcinoma (RCC) (AID 1963991); details: CellTiter-Glo, 48 h, stronger effect = lower value
Method in brief: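 Curves over 11 concentrations were fitted to CellTiter-Glo luminescence, scaled between empty wells (0%) and DMSO (100%) viability. Cells were UOK109, UOK124 and UOK145 TFE3-fusion RCC lines at 500/well, exposed 48 hours at 37 C.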

[5] = Quantitative High-Throughput drug screen in 47 multiple myeloma cell lines against the NCATS MIPE library collection: RPMI8226_ATCC cell viability assay (AID 1919871); further: nearly all actives have a fitted effect of over 30% in size; further: potency means the concentration at half of the fitted maximal effect
Method in brief: as §1

[6] = qHTS drug screen for cell cycle checkpoint inhibitors in PARPi-resistant BRCA-mutant ovarian cancer cell lines. (AID 1963452; calls by dose curve); details: PEO1/OlaR viability, CellTiter-Glo luminescence, 96 h, stronger effect = lower value
Method in brief: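 PEO1, PEO4 and PEO1/OlaR ovarian cancer cells, 600 per well, exposed 96 h at 37C to a dilution series. Viability read by CellTiter-Glo luminescence, normalized to DMSO and empty wells; activity summarized as Z-AUC.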

7G8 = test: qHTS profiling for inhibitors of Plasmodium falciparum proliferation (AID 504749); further: nearly all actives have a fitted effect of over 60% in size; further: potency means the concentration at half of the fitted maximal effect;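 on activity, negative = inhibition: 0% = DMSO vehicle and full inhibition = artemisinin control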; details: P. falciparum in erythrocytes, SYBR Green DNA, 72 h; series mostly up to 28.7 µM
Method in brief: (§2)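 Readout was DNA-dye fluorescence from lysed cultures, ex 485/em 535 nm. Parasitized red cells had grown 72 h with compound; data scaled between 0.29 uM artemisinin and DMSO wells and corrected using vehicle-only plates.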

[7] = as above; details: P. falciparum in erythrocytes, SYBR Green DNA, 72 h; for activity, negative = inhibition: at 28.7 µM (top of the series)
Method in brief: as §2

3D7 = test: as above; details: P. falciparum in erythrocytes, SYBR Green DNA, 72 h; series mostly up to 28.7 µM
Method in brief: as §2

[8] = KB-8-5-11 P-gp reporter qHTS against the NCATS DSHEA and TCM libraries (AID 1919977); further: 0% is about no effect
Description: Assay Development and Screening Technology Laboratory (ADST)
National Center for Advancing Translational Sciences (NCATS), Rockville, MD
National Institute of Health (NIH), Bethesda, Maryland
Dietary Supplements and Natural Products have minor oversight of their safety and efficacy. We assembled a collection of Dietary Supplements and Natural Products (DSNP) as well as Traditional Chinese Medicinal (TCM) Plant extracts, which were screened against an in vitro panel of assays, including a liver cytochrome p450 enzyme panel, CAR/PXR signaling pathways, and P-gp transporter assays, to assess their activity. This pipeline facilitated the interrogation of Natural Product-Drug Interaction (NaPDI) through prominent metabolizing pathways. In addition, we compared the activity profiles of the DSNP/TCM substances with those of an approved drug collection. Many of the approved drugs have well-annotated mechanisms of action (MOA) while the MOAs for most of the DSNP and TCM samples remain unknown. […] Overall, we highlight four significant bioactivity profiles (measured by p-values) as examples of this prediction. […] To profile potential P-gp activity, a differential cell viability was measured against two cell lines: a parental KB-3-1 human cervical adenocarcinoma cell line and the drug-resistant subline KB-8-5-11 that overexpresses P-gp. […]
8; Read; Luminescence; ViewLux plate reader. […]

[9] = TFE3-RCC UOK109 viability, measured here: UOK109 Z-AUC
[10] = TFE3-RCC viability, measured here: UOK124 Z-AUC
[11] = TFE3-RCC viability, measured here: UOK145 Z-AUC
[12] = measured here: PEO1 parental Z-AUC

For `CCC(=O)OC1CCC2C3CCC4=CC(=O)CC[C@@]4(C)C3CC[C@]12C` (stereo not given in full), the Potency [1] was “inactive”, the Potency [2] was “inactive” and the Potency [3] was “inactive”. It also gave a z-score [4, 9] of 0.231, a z-score [4, 10] of 0.282 and a z-score [4, 11] of -0.0668.
For `CCNC(=O)C[C@@H]1N=C(c2ccc(Cl)cc2)c2cc(OC)ccc2-n2c(C)nnc21`, the Potency [5] was 1.18 µM (active), the Potency [2] was 0.105 µM (active) and the Z-AUC [6] was -0.661 (inactive). It also gave a Z-AUC [6, 12] of -0.0106 and a Z-AUC ([6]; measured here: PEO4 Z-AUC) of -0.343.
In the case of `CC(=O)N(C)c1cccc(-c2ccnc3c(C(=O)c4cccs4)cnn23)c1`, the Potency [1] is reported as “inactive”, the Potency [2] is reported as 18.7 µM (active) and the Potency [3] is reported as “inactive”.
For `COC1=C[C@@H]2[C@@H]3Cc4ccc(OC)c(O)c4[C@]2(CCN3C)CC1=O`, the Potency [5] was “inactive”, the Z-AUC [6] was 0.716 (inactive) and the Z-AUC [6, 12] was 0.742. The Z-AUC ([6]; measured here: PEO4 Z-AUC) was 0.886.
For `COc1cccc2c1[C@]13CCN(CC4CC4)[C@H](C2)[C@]1(OC)CCC(=O)C3`, the Potency [1] was “inactive”, the Potency [2] was “inactive” and the Potency [3] was “inactive”. The z-score [4, 9] was 0.6, the z-score [4, 10] was 0.387 and the z-score [4, 11] was 0.213.
For `C=CCON=C(C[C@H]1O[C@@H]2O[C@]3(C)CC[C@@H]4[C@H](C)CC[C@@H]([C@H]1C)[C@@]24OO3)[C@H]1O[C@@H]2O[C@]3(C)CC[C@H]4[C@H](C)CC[C@@H]([C@@H]1C)[C@@]24OO3`, the Potency [5] was 0.235 µM (active), the Potency [2] was 0.187 µM (active) and the Potency [3] was 0.332 µM (active).
In the case of `Clc1ccccc1C(c1ccccc1)(c1ccccc1)n1cccn1`, the Potency [5] is reported as 20.9 µM (active), the Z-AUC [6] is reported as 0.364 (inactive) and the Z-AUC [6, 12] is reported as 0.863. It also gave a Z-AUC ([6]; measured here: PEO4 Z-AUC) of 1.14, a z-score [4, 9] of -0.446 and a z-score [4, 10] of 0.841. For the same compound, the z-score [4, 11] was -1.28.
For `NC1=NC(=O)N2CC12` (stereo not given), the Potency [1] was “inactive”, the Potency [2] was “inactive” and the Potency [3] was “inactive”. For the same compound, the Z-AUC [6] was -1.19 (inactive), the Z-AUC [6, 12] was -0.747 and the Z-AUC ([6]; measured here: PEO4 Z-AUC) was -0.506. The z-score [4, 9] was 0.952, the z-score [4, 10] was 1.24 and the z-score [4, 11] was 1.15. The Potency (7G8) was 10 µM (active).
With `CCCCCC[C@H]1C(=O)O[C@H](C)[C@H](NC(=O)c2cccc(NC=O)c2O)C(=O)O[C@@H](C)[C@@H]1OC(=O)CC(C)C` the Potency [5] was 1.05 µM (active), the Potency [2] was 0.0743 µM (active) and the Potency [3] was 0.209 µM (active). The Z-AUC [6] was -1.4 (inactive), the Z-AUC [6, 12] was -1.96 and the Z-AUC ([6]; measured here: PEO4 Z-AUC) was -1.72.
In the case of `Cc1c(C(=O)Nc2cccc(C(F)(F)F)c2)cc(-c2ccccc2)n1CCCN1CCOCC1`, the Potency [5] is reported as 14.8 µM (active), the Potency [2] is reported as 23.5 µM (active) and the Potency [3] is reported as 5.9 µM (active). For the same compound, the Z-AUC [6] was -1.03 (inactive), the Z-AUC [6, 12] was -0.727 and the Z-AUC ([6]; measured here: PEO4 Z-AUC) was -1.05.
With `CN1CCN(c2ccc([N+](=O)[O-])c3no[n+]([O-])c23)CC1` the Potency [2] was 23.5 µM (active), the Potency [3] was 18.7 µM (active) and the Z-AUC [6] was 1.21 (inactive). It also gave a Z-AUC [6, 12] of 1.82 and a Z-AUC ([6]; measured here: PEO4 Z-AUC) of 1.04.
With `Cc1cc(O)ccc1Cl` the activity, negative = inhibition ([7]; parasite line A) was 4.69% (inactive), the activity, negative = inhibition ([7]; parasite line B) was -0.29% (inactive) and the Potency (3D7) was “inactive”.
With `CCCCc1ccc(C(=O)O)nc1` the activity, negative = inhibition ([7]; parasite line A) was 0.211% (inactive), the activity, negative = inhibition ([7]; parasite line B) was 1.46% (inactive) and the Potency (3D7) was “inactive”. For the same compound, the Potency (7G8) was “inactive”.
For `O=C(N[C@@H](COc1ccc2[nH]c(=O)[nH]c2c1)c1ccccc1)c1cccn(Cc2ccc(F)c(F)c2)c1=O`, the Potency [1] was “inactive”, the Z-AUC [6] was -0.315 (inactive) and the Z-AUC [6, 12] was 0.00624. For the same compound, the Z-AUC ([6]; measured here: PEO4 Z-AUC) was 0.64.
In the case of `C[C@]12CCC(=O)C(O)=C1CC[C@@H]1[C@H]3CCC(=O)[C@@]3(C)CC[C@@H]12`, the Potency [1] is reported as “inactive”, the Potency (3D7) is reported as “inactive” and the Potency (7G8) is reported as “inactive”.
In the case of `CN1C2CCC1CC(OC(=O)c1cc(Cl)cc(Cl)c1)C2` (stereo not given), the activity, negative = inhibition ([7]; parasite line A) is reported as -1.17% (inactive), the activity, negative = inhibition ([7]; parasite line B) is reported as 5.18% (inactive) and the Potency (3D7) is reported as “inactive”. The Potency (7G8) was 6.31 µM (active).
In the case of `CC(=O)[O][Hg][c]1ccccc1`, the Potency ([7]; parasite line A) is reported as 3.98 µM (active), the Potency ([7]; parasite line B) is reported as 6.31 µM (active) and the Potency (3D7) is reported as 12.6 µM (active). The Potency (7G8) was 1 µM (active).
For `C=CCN1CC[C@]23CCCCC2[C@H]1Cc1ccc(O)cc13` (stereo not given in full), the activity, negative = inhibition ([7]; parasite line A) was 18.6% (inactive), the activity, negative = inhibition ([7]; parasite line B) was 4.44% (inactive) and the Potency (3D7) was “inactive”. The Potency (7G8) was 11.2 µM (active).
For `NC(=O)CN1CC(O)CC1=O` (stereo not given), the activity, negative = inhibition ([7]; parasite line A) was 3.26% (inactive), the activity, negative = inhibition ([7]; parasite line B) was 7.69% (inactive) and the Potency (3D7) was “inactive”. The Potency (7G8) was “inactive”.
With `CC[N+]1(CCOC(=O)C(O)(c2ccccc2)c2ccccc2)CCCCC1` the activity, negative = inhibition ([7]; parasite line A) was -23.7% (inactive), the activity, negative = inhibition ([7]; parasite line B) was -20.1% (inactive) and the Potency (3D7) was “inactive”.
In the case of `O=[N+]([O-])c1ccc([As](=O)(O)O)cc1`, the Potency ([7]; parasite line A) is reported as 6.31 µM (active), the Potency ([7]; parasite line B) is reported as 6.31 µM (active) and the Potency (3D7) is reported as 10 µM (active). The Potency (7G8) was 3.55 µM (active).
For `CC(=O)Nc1ccc(OC[C@](C)(O)C(=O)Nc2ccc([N+](=O)[O-])c(C(F)(F)F)c2)cc1`, the Z-AUC [6] was -0.618 (inactive), the Z-AUC [6, 12] was -0.737 and the Z-AUC ([6]; measured here: PEO4 Z-AUC) was -0.359.
For `C1CCC(NC2CCCCC2)CC1`, the activity, negative = inhibition ([7]; parasite line A) was 7.71% (inactive), the activity, negative = inhibition ([7]; parasite line B) was 9.08% (inactive) and the Potency (3D7) was “inactive”. For the same compound, the Potency (7G8) was “inactive”.
With `CC(C)NC(C)Cc1ccc(I)cc1` (stereo not given) the activity, negative = inhibition ([7]; parasite line A) was 11.4% (inactive), the activity, negative = inhibition ([7]; parasite line B) was -12.4% (inactive) and the Potency (3D7) was “inactive”. The Potency (7G8) was 10 µM (active).
For `O=C(O)COc1ccccc1`, the activity, negative = inhibition ([7]; parasite line A) was -0.911% (inactive), the activity, negative = inhibition ([7]; parasite line B) was 7.97% (inactive) and the Potency (3D7) was “inactive”. For the same compound, the Potency (7G8) was “inactive”.
For `O=C(O)c1ccccc1O`, the outcome [8] was “inactive”.
With `CC(C)[C@]12O[C@H]1[C@@H]1O[C@]13[C@]1(O[C@H]1C[C@H]1C4=C(CC[C@@]13C)C(=O)OC4)[C@@H]2O` the Z-AUC [6] was -2.76 (inactive), the Z-AUC [6, 12] was -2.59 and the Z-AUC ([6]; measured here: PEO4 Z-AUC) was -3.67.
For `C[C@](O)(COc1ccc(C#N)cc1)C(=O)Nc1ccc(C#N)c(C(F)(F)F)c1`, the Potency [1] was “inactive”, the Z-AUC [6] was 0.66 (inactive) and the Z-AUC [6, 12] was 0.716. For the same compound, the Z-AUC ([6]; measured here: PEO4 Z-AUC) was 0.592.
In the case of `O=C(O)C(Cl)Cl`, the activity, negative = inhibition ([7]; parasite line A) is reported as 7.93% (inactive), the activity, negative = inhibition ([7]; parasite line B) is reported as -3.72% (inactive) and the Potency (3D7) is reported as “inactive”. For the same compound, the Potency (7G8) was “inactive”.
